Data reported in the supplement of paper PMC12282887.
± gives the standard deviation of the averaged measurements.

Legend:
Assay in all cases: promoter activity interaction Z-score (Lux/OD deviation from empty-vector control); higher = stronger promoter induction by the compound
[1] = system: E. coli BW25113 ompFp lux reporter
Procedure, shortened: (§1)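 E. coli BW25113 luxCDABE reporter strains grew at 37°C in 40 µl LB Lennox in 384-well plates, with OD600 and luminescence read every 30 min for 12 h. After integration over 0–8 h for wild type or 1–9 h for deletion strains, wells under 10% of the median growth value were removed. Each score is the Z-transformed residual of growth-normalised luminescence fitted against a control.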

[2] = system: E. coli BW25113 robp lux reporter
Procedure, shortened: as §1

[3] = system: E. coli BW25113 soxSp lux reporter
Procedure, shortened: as §1

[4] = system: E. coli BW25113 tolCp lux reporter
Procedure, shortened: as §1

[5] = system: E. coli BW25113 acrABp lux reporter
Procedure, shortened: as §1

[6] = system: E. coli BW25113 micFp lux reporter
Procedure, shortened: as §1

[7] = 0.15 µg/ml, genetic background: Δrob
[8] = 0.15 µg/ml, genetic background: ΔsoxS
[9] = 0.29 µg/ml, genetic background: wild type
[10] = 0.29 µg/ml, genetic background: ΔmarA
[11] = 0.29 µg/ml, genetic background: Δrob
[12] = 0.29 µg/ml, genetic background: ΔsoxS
[13] = 0.07 µg/ml, genetic background: wild type
[14] = 0.07 µg/ml, genetic background: ΔmarA
[15] = 0.07 µg/ml, genetic background: Δrob
[16] = 0.07 µg/ml, genetic background: ΔsoxS
[17] = 0.15 µg/ml, genetic background: wild type
[18] = 0.15 µg/ml, genetic background: ΔmarA
[19] = 0.12 µg/ml, genetic background: wild type
[20] = 0.12 µg/ml, genetic background: ΔmarA
[21] = 0.12 µg/ml, genetic background: Δrob
[22] = 0.12 µg/ml, genetic background: ΔsoxS
[23] = 0.24 µg/ml, genetic background: wild type
[24] = 0.24 µg/ml, genetic background: ΔmarA
[25] = 0.24 µg/ml, genetic background: Δrob
[26] = 0.24 µg/ml, genetic background: ΔsoxS
[27] = 0.48 µg/ml, genetic background: wild type
[28] = 0.48 µg/ml, genetic background: ΔmarA
[29] = 0.48 µg/ml, genetic background: Δrob
[30] = 0.48 µg/ml, genetic background: ΔsoxS
[31] = 1 µg/ml, genetic background: wild type
[32] = 1 µg/ml, genetic background: ΔmarA
[33] = 1 µg/ml, genetic background: ΔsoxS

NCC[C@H](O)C(=O)N[C@@H]1C[C@H](N)[C@@H](O[C@H]2O[C@H](CN)[C@@H](O)[C@H](O)[C@H]2O)[C@H](O)[C@H]1O[C@H]1O[C@H](CO)[C@@H](O)[C@H](N)[C@H]1O [Amikacin]
promoter activity interaction Z-score [1, 7]: -0.472 ± 0.32
promoter activity interaction Z-score [1, 8]: -0.668 ± 0.2
promoter activity interaction Z-score [1, 9]: 0.00226 ± 0.33
promoter activity interaction Z-score [1, 10]: -0.365 ± 0.65
promoter activity interaction Z-score [1, 11]: -0.428 ± 0.22
promoter activity interaction Z-score [1, 12]: -0.0742 ± 0.3
promoter activity interaction Z-score [2, 13]: 0.19 ± 0.2
promoter activity interaction Z-score [2, 14]: -0.331 ± 0.085
promoter activity interaction Z-score [2, 15]: 0.0353 ± 0.83
promoter activity interaction Z-score [2, 16]: -0.155 ± 0.68
promoter activity interaction Z-score [2, 17]: 0.0679 ± 0.58
promoter activity interaction Z-score [2, 18]: -0.461 ± 0.45
promoter activity interaction Z-score [2, 7]: -0.248 ± 0.33
promoter activity interaction Z-score [2, 8]: -0.642 ± 0.14
promoter activity interaction Z-score [2, 9]: -0.115 ± 0.051
promoter activity interaction Z-score [2, 10]: 0.598 ± 0.21
promoter activity interaction Z-score [2, 11]: -1.2 ± 0.31
promoter activity interaction Z-score [2, 12]: -0.0862 ± 0.53
promoter activity interaction Z-score [3, 13]: 0.354 ± 0.11
promoter activity interaction Z-score [3, 14]: 0.016 ± 0.15
promoter activity interaction Z-score [3, 15]: 0.176 ± 0.043
promoter activity interaction Z-score [3, 16]: 0.0385 ± 0.3
promoter activity interaction Z-score [3, 17]: 0.336 ± 0.13
promoter activity interaction Z-score [3, 18]: 0.137 ± 0.1
promoter activity interaction Z-score [3, 7]: 0.346 ± 0.51
promoter activity interaction Z-score [3, 8]: -0.156 ± 0.15
promoter activity interaction Z-score [3, 9]: 0.219 ± 0.2
promoter activity interaction Z-score [3, 10]: -0.031 ± 0.32
promoter activity interaction Z-score [3, 11]: -0.131 ± 0.29
promoter activity interaction Z-score [3, 12]: 0.0937 ± 0.57
promoter activity interaction Z-score [4, 13]: -0.282 ± 0.25
promoter activity interaction Z-score [4, 14]: -0.355 ± 0.29
promoter activity interaction Z-score [4, 15]: 1.45 ± 1.6
promoter activity interaction Z-score [4, 16]: 1.15 ± 0.34
promoter activity interaction Z-score [4, 17]: 0.0971 ± 0.8
promoter activity interaction Z-score [4, 18]: 0.793 ± 0.15
promoter activity interaction Z-score [4, 7]: 0.637 ± 0.84
promoter activity interaction Z-score [4, 8]: -0.668 ± 0.34
promoter activity interaction Z-score [4, 9]: 1.16 ± 1.8
promoter activity interaction Z-score [4, 10]: -0.226 ± 1.1
promoter activity interaction Z-score [4, 11]: 1.53 ± 1.6
promoter activity interaction Z-score [4, 12]: 1.21 ± 0.019

O=C(N[C@H](CO)[C@H](O)c1ccc([N+](=O)[O-])cc1)C(Cl)Cl [Chloramphenicol]
promoter activity interaction Z-score [5, 19]: 0.22 ± 0.098
promoter activity interaction Z-score [5, 20]: -0.0897 ± 1
promoter activity interaction Z-score [5, 21]: 0.368 ± 0.066
promoter activity interaction Z-score [5, 22]: 0.272 ± 0.11
promoter activity interaction Z-score [5, 23]: 0.636 ± 0.41
promoter activity interaction Z-score [5, 24]: -0.23 ± 0.65
promoter activity interaction Z-score [5, 25]: 0.312 ± 0.071
promoter activity interaction Z-score [5, 26]: 0.433 ± 0.24
promoter activity interaction Z-score [5, 27]: 1.1 ± 0.056
promoter activity interaction Z-score [5, 28]: -0.541 ± 0.59
promoter activity interaction Z-score [5, 29]: 0.7917 ± 0.0062
promoter activity interaction Z-score [5, 30]: 1.11 ± 0.52
promoter activity interaction Z-score [5, 31]: 1.46 ± 0.021
promoter activity interaction Z-score [5, 32]: -1.09 ± 0.82
promoter activity interaction Z-score [5, 33]: 0.0905
promoter activity interaction Z-score [6, 19]: -0.122 ± 0.054
promoter activity interaction Z-score [6, 20]: -0.0498 ± 0.071
promoter activity interaction Z-score [6, 21]: -0.238 ± 0.013
promoter activity interaction Z-score [6, 22]: 0.0558 ± 0.064
promoter activity interaction Z-score [6, 23]: 0.0837 ± 0.14
promoter activity interaction Z-score [6, 24]: -0.057 ± 0.033
promoter activity interaction Z-score [6, 25]: -0.128 ± 0.036
promoter activity interaction Z-score [6, 26]: -0.0814 ± 0.0056
promoter activity interaction Z-score [6, 27]: -0.548 ± 0.11
promoter activity interaction Z-score [6, 28]: -0.166 ± 0.013
promoter activity interaction Z-score [6, 29]: 0.103 ± 0.18
promoter activity interaction Z-score [6, 30]: 0.183 ± 0.15
promoter activity interaction Z-score [6, 31]: -1.17 ± 0.016
promoter activity interaction Z-score [6, 32]: -0.119 ± 0.29
promoter activity interaction Z-score [6, 33]: -0.534
promoter activity interaction Z-score [1, 19]: 0.809 ± 0.57
promoter activity interaction Z-score [1, 20]: 0.473 ± 0.32
promoter activity interaction Z-score [1, 21]: 0.576 ± 0.47
promoter activity interaction Z-score [1, 22]: 1.1 ± 0.088
promoter activity interaction Z-score [1, 23]: 1.81 ± 0.86
promoter activity interaction Z-score [1, 24]: 1.78 ± 0.49
promoter activity interaction Z-score [1, 25]: 1.2 ± 0.46
promoter activity interaction Z-score [1, 26]: 1.55 ± 0.91
promoter activity interaction Z-score [1, 27]: 0.1844 ± 0.0012
promoter activity interaction Z-score [1, 28]: 1.34 ± 0.83
promoter activity interaction Z-score [1, 29]: 0.797 ± 0.094
promoter activity interaction Z-score [1, 30]: 1.6 ± 0.38
promoter activity interaction Z-score [1, 31]: -1.42 ± 0.36
promoter activity interaction Z-score [1, 32]: -1.37 ± 0.11
promoter activity interaction Z-score [1, 33]: -0.525
promoter activity interaction Z-score [2, 19]: -0.00573 ± 0.3
promoter activity interaction Z-score [2, 20]: -0.626 ± 0.41
promoter activity interaction Z-score [2, 21]: -0.328 ± 0.36
promoter activity interaction Z-score [2, 22]: 0.732 ± 0.14
promoter activity interaction Z-score [2, 23]: -0.692 ± 0.34
promoter activity interaction Z-score [2, 24]: -0.0133 ± 0.15
promoter activity interaction Z-score [2, 25]: -0.61 ± 0.2
promoter activity interaction Z-score [2, 26]: -0.218 ± 0.31
promoter activity interaction Z-score [2, 27]: -1.41 ± 0.4
promoter activity interaction Z-score [2, 28]: -0.957 ± 0.41
promoter activity interaction Z-score [2, 29]: -1.44 ± 0.12
promoter activity interaction Z-score [2, 30]: -1.17 ± 0.88
promoter activity interaction Z-score [2, 31]: -2.19 ± 0.21
promoter activity interaction Z-score [2, 32]: -1.15 ± 0.94
promoter activity interaction Z-score [3, 19]: -0.0492 ± 0.039
promoter activity interaction Z-score [3, 20]: 0.159 ± 0.13
promoter activity interaction Z-score [3, 21]: 0.217 ± 0.045
promoter activity interaction Z-score [3, 22]: 0.238 ± 0.14
promoter activity interaction Z-score [3, 23]: 0.299 ± 0.018
promoter activity interaction Z-score [3, 24]: 0.529 ± 0.11
promoter activity interaction Z-score [3, 25]: 0.189 ± 0.096
promoter activity interaction Z-score [3, 26]: 0.422 ± 0.29
promoter activity interaction Z-score [3, 27]: 0.645 ± 0.3
promoter activity interaction Z-score [3, 28]: 0.914 ± 0.026
promoter activity interaction Z-score [3, 29]: 0.721 ± 0.017
promoter activity interaction Z-score [3, 30]: 1.45 ± 1.5
promoter activity interaction Z-score [3, 31]: 1.67 ± 0.091
promoter activity interaction Z-score [3, 32]: 2.38 ± 0.034
promoter activity interaction Z-score [3, 33]: 1.71 ± 1.7
promoter activity interaction Z-score [4, 19]: 0.142 ± 1.1
promoter activity interaction Z-score [4, 20]: -0.0323 ± 0.44
promoter activity interaction Z-score [4, 21]: 0.149 ± 0.77
promoter activity interaction Z-score [4, 22]: -0.831 ± 0.55
promoter activity interaction Z-score [4, 23]: 0.339 ± 0.15
promoter activity interaction Z-score [4, 24]: 0.367 ± 0.84
promoter activity interaction Z-score [4, 25]: -0.202 ± 1.4
promoter activity interaction Z-score [4, 26]: 0.0632 ± 1
promoter activity interaction Z-score [4, 27]: 0.356 ± 1.2
promoter activity interaction Z-score [4, 28]: 0.168 ± 0.82
promoter activity interaction Z-score [4, 29]: -0.0545 ± 0.19
promoter activity interaction Z-score [4, 30]: 2.03 ± 0.53
promoter activity interaction Z-score [4, 31]: -0.0529 ± 0.35
promoter activity interaction Z-score [4, 32]: -0.256 ± 0.82
promoter activity interaction Z-score [4, 33]: 1.66 ± 0.93
